Assay outcomes as filed in PubChem.
CYP2C9 inhib – blocks human cytochrome P450 2C9 | P11712 | CYP2C9 Supersomes, luciferin-H conversion, luminescence | inhibition, % at 5 µM | 96,000 tested, 20% active | AID 777;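 active = blocking of liver enzyme CYP2C9 beyond about 50% at 5 µM, limit read from the data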
Target sequence (P11712 whole entry, looked up): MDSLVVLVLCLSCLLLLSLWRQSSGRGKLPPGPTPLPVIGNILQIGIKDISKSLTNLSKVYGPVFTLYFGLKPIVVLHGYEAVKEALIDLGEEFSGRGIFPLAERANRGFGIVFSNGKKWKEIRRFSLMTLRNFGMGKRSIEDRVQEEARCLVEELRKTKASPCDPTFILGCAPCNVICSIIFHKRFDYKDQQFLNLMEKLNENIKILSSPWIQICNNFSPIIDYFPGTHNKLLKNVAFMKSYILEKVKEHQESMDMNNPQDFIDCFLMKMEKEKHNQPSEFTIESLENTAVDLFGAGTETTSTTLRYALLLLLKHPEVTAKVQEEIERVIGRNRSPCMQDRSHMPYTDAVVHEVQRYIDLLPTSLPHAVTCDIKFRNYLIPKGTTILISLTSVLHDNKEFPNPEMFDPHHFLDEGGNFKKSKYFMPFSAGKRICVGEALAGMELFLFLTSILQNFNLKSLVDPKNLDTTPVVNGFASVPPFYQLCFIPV
CYP2C19 act – cytochrome P450 2C19 (human) activation. recombinant CYP2C19, luciferin-H EGE luminescence; hits give high values; 0 = fully inhibited enzyme, 1 = untreated enzyme. activation factor at 5 µM. 96,000 tested, under 10 active;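 active = activation factor of at least 2 at 5 µM in the primary screen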;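 note: 0 = wells with 2.5 mM tranylcypromine and 1 = vehicle-only wells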
CYP2C9 act – increases human cytochrome P450 2C9 activity. P11712. recombinant CYP2C9, luciferin-H conversion, luminescence; hits give high values; factor 1 = untreated enzyme, 0 = blocked. activation factor at 5 µM. 96,000 tested, 1.4% active. AID 1024;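 active = activation factor of 2 or more for CYP2C9 at a 5 µM dose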;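 note: 0 = sulfaphenazole-blocked wells and 1 = vehicle-only wells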
Measles CPE – protection of cells from measles virus; Measles virus-infected cells, CPE protection, absorbance; 140,000 tested, 1.5% active; AID 841; protection (pct of control), % at 4 µM; in the data active = protection mostly above about 24%, no sharp cut-off; inactive = mostly below about 26%
CYP2C19 inhib – human CYP2C19 inhibition | CYP2C19 Supersomes, luciferin-H EGE luminescence, 30 min | AID 778 | inhibition, % at 5 µM | P33261 | 96,000 tested, 21% active;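 active = CYP2C19 inhibition above a set limit at 5 µM in the primary screen, cut at about 50% in these data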;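 note: plate controls were negative control wells for no effect and 2.5 mM tranylcypromine positive control for full effect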
* marks the source's active call; other numbers are inactive results. In the library only some 22% were active in any assay of this set; here they are far more common.

For COc1ccc(N(CC(=O)Nc2ccc3c(c2)OCO3)S(=O)(=O)c2ccccc2)c(OC)c1 the results were CYP2C9 inhib 99*, CYP2C19 act 0, CYP2C9 act 0, Measles CPE 8 and CYP2C19 inhib 99*.
O=S(=O)(NCc1ccc2c(c1)OCO2)c1cnc[nH]1 was read as CYP2C9 inhib 92*, CYP2C19 act 0.3, CYP2C9 act 0.1, Measles CPE 38 and CYP2C19 inhib 70*.
Cc1ccc(S(=O)(=O)Nc2nc(C)c(NC(=O)OCCCl)s2)cc1 was read as CYP2C9 inhib 89*, CYP2C19 act 1, CYP2C9 act 0.1, Measles CPE 26 and CYP2C19 inhib 4.
`COC(=O)C1(C(O)C(=O)c2ccc(C)cc2C)CCCCC1` (stereo not drawn) gave CYP2C9 inhib 37, CYP2C19 act 0.4, CYP2C9 act 0.6, Measles CPE 10 and CYP2C19 inhib 64*.
Screening Cc1ccc(NC(=O)Cc2nnc(SCC(=O)Nc3ccccc3)n2C)cc1 returned Measles CPE 5.
CCn1cnc2c1c(=O)n(Cc1csc(-c3ccccc3)n1)c(=O)n2Cc1ccccc1 was read as CYP2C9 inhib 89*, CYP2C19 act 0.1, CYP2C9 act 0.1, Measles CPE 3 and CYP2C19 inhib 86*.
Screening O=[N+]([O-])c1cnc2ccccc2c1 returned Measles CPE 11.
`Cn1nccc1C(=O)OCC(=O)Nc1nc(-c2ccccc2)cs1` gave CYP2C9 inhib 25, CYP2C19 act 0.6, CYP2C9 act 0.7, Measles CPE 9 and CYP2C19 inhib 38.
Cc1nc(NC(=S)NC(=O)c2ccccc2)sc1C(=O)N(C)C was read as CYP2C9 inhib 40, CYP2C19 act 0.6, CYP2C9 act 0.6, Measles CPE 6 and CYP2C19 inhib 37.
O=c1c2[nH]c3ccccc3c2ncn1CCCn1ccnc1 was read as CYP2C9 inhib 72*, CYP2C19 act 0.7, CYP2C9 act 0.3 and CYP2C19 inhib 30.
Screening O=C(CCN1C(=O)C2C3CCC(C3)C2C1=O)Nc1ccc(Br)cc1 (stereo not drawn) returned Measles CPE 4.
`CN(CCC#N)S(=O)(=O)c1ccc2c(c1)c(=O)n(C)c(=O)n2C` gave CYP2C9 inhib 44, CYP2C19 act 1, CYP2C9 act 0.6, Measles CPE 18 and CYP2C19 inhib -4.
CCOC(=O)COc1ccc(S(=O)(=O)N2CCc3ccccc3C2)cc1 was read as CYP2C9 inhib -49, CYP2C19 act 0.4, CYP2C9 act 1.5, Measles CPE 3 and CYP2C19 inhib 56*.
For COc1ccc(C(=O)/C(=C\c2sccc2C)c2nc3ccccc3o2)cc1 the results were Measles CPE 2.
For Cc1csc(Sc2ccc(C(=O)OCC(=O)Nc3ccc(F)cc3[N+](=O)[O-])cc2[N+](=O)[O-])n1 the results were Measles CPE 7.
For CCc1ccc(-c2nc(CSCC(=O)NCCCN3CCCC3=O)c(C)o2)cc1 the results were CYP2C9 inhib 88*, CYP2C19 act 0.9, CYP2C9 act 0.1, Measles CPE 5 and CYP2C19 inhib 14.
`CCC(C(=O)OCC(=O)Nc1c(C)n(C)n(-c2ccccc2)c1=O)c1ccccc1` (stereo not drawn) gave CYP2C9 inhib 1, CYP2C19 act 1, CYP2C9 act 1, Measles CPE 4 and CYP2C19 inhib 4.
Screening O=C(CN1CCN(Cc2ccccc2)C1=O)NCc1ccc(Cl)cc1 returned CYP2C9 inhib 12, CYP2C19 act 0.8, CYP2C9 act 0.9, Measles CPE 5 and CYP2C19 inhib 16.
CCCCn1nnnc1NCc1ccc(N2CCCC2)cc1 was read as CYP2C9 inhib 71*, CYP2C19 act 0.6, CYP2C9 act 0.3, Measles CPE 3 and CYP2C19 inhib 38.
For O=C(CCCOc1ccccc1)N1CCN(C(=O)c2ccco2)CC1 the results were CYP2C9 inhib 32, CYP2C19 act 0.7, CYP2C9 act 0.7, Measles CPE 24 and CYP2C19 inhib 31.
Cc1cc(C(=O)NCc2ccccc2F)cs1 was read as CYP2C9 inhib -10, CYP2C19 act 0.7, CYP2C9 act 1.1, Measles CPE 10 and CYP2C19 inhib 30.
Screening Cc1sc2nc(CN3CCOCC3)nc(NCCc3ccccc3)c2c1C returned CYP2C9 inhib 90*, CYP2C19 act 0.6, CYP2C9 act 0.1, Measles CPE 4 and CYP2C19 inhib 40.
O=C(CSc1nc2ccccc2c(=O)n1-c1ccc(F)cc1)Nc1ccc2c(c1)CCC2 was read as Measles CPE 5.
Cc1cccc(N2CCN(C(=O)CCNS(=O)(=O)c3ccc4c(c3)CCC(=O)N4)CC2)c1C was read as CYP2C9 inhib 58*, CYP2C19 act 1, CYP2C9 act 0.4, Measles CPE 4 and CYP2C19 inhib -3.
Screening CCOc1ccc(OCCN2C(=O)NC(Cc3c[nH]c4ccccc34)C2=O)cc1 (stereo not drawn) returned CYP2C9 inhib 80*, CYP2C19 act 0.3, CYP2C9 act 0.2, Measles CPE 54 and CYP2C19 inhib 68*.
For Cc1ccc(C)c(-n2[nH]c3c4c(ccc3c2=O)C(=O)c2ccccc2C4=O)c1 the results were Measles CPE 29.
O=C(Nc1ccccc1)N(O)c1ccc(Cl)cc1 was read as CYP2C9 inhib 61*, CYP2C19 act 0.2, CYP2C9 act 0.4, Measles CPE 14 and CYP2C19 inhib 80*.
For COc1ccc(-n2ccc(-c3nn(-c4cccc(C(F)(F)F)c4)ccc3=O)n2)cc1 the results were CYP2C9 inhib 83*, CYP2C19 act 0.2, CYP2C9 act 0.2, Measles CPE 7 and CYP2C19 inhib 82*.
Cc1cc(NC(=O)CCC(=O)N(c2ccccc2)C2(C(=O)NC3CCCCC3)CCCC2)no1 was read as CYP2C9 inhib 24, CYP2C19 act 0.9, CYP2C9 act 0.8, Measles CPE 6 and CYP2C19 inhib 14.
O=C(Nc1cccc(Cl)c1)c1ccc(F)c(S(=O)(=O)N2CCN(c3ccccn3)CC2)c1 was read as Measles CPE 6.
`CCOC(=O)CSC1=Nc2ccccc2C2=NC(CC(=O)NCc3ccccc3)C(=O)N12` (stereo not drawn) gave CYP2C9 inhib 57*, CYP2C19 act 1, CYP2C9 act 0.4, Measles CPE 6 and CYP2C19 inhib 3.
CC1(C)Cc2ccccc2-c2nnc(SCC(=O)N3CCN(c4ccccc4)CC3)n21 was read as CYP2C9 inhib 62*, CYP2C19 act 0.2, CYP2C9 act 0.4, Measles CPE 4 and CYP2C19 inhib 80*.
Screening CCOc1ccc(-n2c(SCc3nc(-c4cccs4)no3)nnc2-c2ccncc2)cc1 returned CYP2C9 inhib 94*, CYP2C19 act 0.1, CYP2C9 act 0.1, Measles CPE 18 and CYP2C19 inhib 92*.
Cc1cc(C)nc(SCc2nnc(SCC(=O)Nc3ccc(Cl)c(C(F)(F)F)c3)o2)n1 was read as CYP2C9 inhib 24, CYP2C19 act 0.5, CYP2C9 act 0.8, Measles CPE 27 and CYP2C19 inhib 47.
`CN=C(Nc1cc(Cl)ccc1Cl)SC1CC(=O)N(c2ccc(C(=O)OC)cc2)C1=O` (stereo not drawn) gave CYP2C9 inhib 100*, CYP2C19 act 0.1, CYP2C9 act 0, Measles CPE 7 and CYP2C19 inhib 92*.
